MITF primary: human MITF inhibition, primary screen | O75030 | AlphaScreen MITF homodimerization, bead proximity signal | inhibition, % at 2.6 µM | hit rate 0.91% among 650,000 | AID 1259374; in the data active = inhibition above about 50%;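 also: 0% = vehicle wells with protein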
FBW7 act: human FBW7 E3 ligase activation, primary screen; Q969H0; AlphaScreen FBW7–phospho-cyclin E peptide binding, activator screen; normalized activity (activation), % at 26.1 µM; hit rate 0.13% among 650,000; in the data active = normalized activity above about 1.9%;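 also: purified mutant Fbw7 with reduced substrate affinity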
GPR151 ag: activators of human GPR151 | PathHunter beta-arrestin GPR151 cells, luminescence | activation, % at 11.2 µM | hit rate 1% among 650,000 | AID 1508602; in the data active = activation above about 4.9%;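 also: 0% = median of compound wells and 100% = cells with positive control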
TEAD-YAP block: TEAD-YAP interaction inhibition. HEK-TIYL cells, TEAD-Gal4/YAP UAS-luciferase luminescence. inhibition, % at 9.12 µM. hit rate 1.4% among 640,000. AID 1259422; in the data active = inhibition above about 32%;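 also: 0% = median of test compound wells and 100% = reference inhibitor wells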
GPR151 conf act: confirmation of human GPR151 activators. 6,700 tested, under 10 active. AID 1508609. GPR151 PathHunter beta-arrestin cells, luminescence, 90 min; % of EA-reagent control over plate median. shares compounds with GPR151 ag. activation, % at 11.2 µM;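 active = mean percent activation across replicates above the confirmation screen cutoff of 4.91%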
GPR119 counter: activates human GPR119 in a GPR151 counter-screen; hit rate 0.3% among 6,700; activation, % at 11.2 µM; GPR119 PathHunter beta-arrestin cells, luminescence, 90 min; 0 = compound-well median, 100 = enzyme-acceptor control; AID 1508611; shares compounds with GPR151 ag;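 active = mean percent activation in the counterscreen above 29.09%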;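 also: counterscreen on off-target GPR119 to flag nonselective hits from the GPR151 activator screen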
Target sequence (Q8TDV5 whole entry, looked up): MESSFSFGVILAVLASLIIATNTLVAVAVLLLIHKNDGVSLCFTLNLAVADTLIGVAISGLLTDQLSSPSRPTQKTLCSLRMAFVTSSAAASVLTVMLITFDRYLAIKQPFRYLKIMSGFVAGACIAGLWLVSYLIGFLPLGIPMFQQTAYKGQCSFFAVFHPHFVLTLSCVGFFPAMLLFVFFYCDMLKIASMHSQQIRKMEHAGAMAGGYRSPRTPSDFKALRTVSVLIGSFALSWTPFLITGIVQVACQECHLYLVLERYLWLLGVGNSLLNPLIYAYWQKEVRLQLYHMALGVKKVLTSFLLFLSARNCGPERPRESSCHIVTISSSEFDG
An asterisk follows results filed as active; / = no result shown; ! = not active in a repeat. A selection: hits, their analogues and other compounds. The true share with any hit is near 3.4%.

SMILES	MITF primary	FBW7 act	GPR151 ag	TEAD-YAP block	GPR151 conf act	GPR119 counter
CCC(C)NC(=O)c1cc(=O)[nH]c2ccc(Br)cc12 (centres undefined)	3	0	8.8*	8	3	33*
COc1cc(NC(=O)c2c(C)cc3ccccn23)cc(OC)c1OC	18	0	7.3*	0	0	-2
N#C/C(=C\c1c(Oc2ccccc2)nc2ccccn2c1=O)C(=O)N1CCOCC1	-9	0	0	21	/	/
COc1cc(Nc2nc(-c3ccc(C(=O)N4CCN(C)CC4)cc3)nc3c2ncn3C(C)C)cc(OC)c1OC	-1	0	0	30	/	/
O=C1N(C2Cc3ccccc3C2)C[C@@H]2C[C@@H](c3ccccc3F)N3CCC[C@@]123	-1	0	15*	3	0	-5
CCn1c(SCC(=O)Nc2ccc(C(=O)OC)cc2)nc2cccnc21	12	0	5.5*	4	0	-6
COc1ccc(N2C(=O)C([n+]3ccccc3)=C(N)C2(C)C)cc1	-2	0	0	3	/	/
CO[C@H]1C[C@H](O[C@H]2[C@H](C)[C@@H](OC3O[C@H](C)C[C@H](N(C)C)[C@H]3OC(C)=O)[C@@H](C)C[C@]3(CO3)C(=O)[C@H](C)[C@@H](OC(C)=O)[C@@H](C)[C@@H](C)OC(=O)[C@@H]2C)O[C@@H](C)[C@@H]1OC(C)=O (some centres undefined)	11	0	6.3*!	-3	1	-8
Cc1cc(NC(=O)COc2ccc(Cl)cc2Cl)ccc1N1CCCC1=O	-4	0	-2	-1	/	/
CCCCC[C@H](O)/C=C/C1=C(CCCCCCC(=O)O)C(=O)CC1	3	0	5.6*!	-11	1	-4
CCOc1cc(/C=C2\C(=O)NC(=O)N(c3cc(C)ccc3C)C2=O)ccc1O	-9	-1	8.9*	18	0	12
COc1ccccc1C(=O)Nc1ccc(-c2cc3ccccc3oc2=O)cc1	5	0	-1	6	/	/
O=C(CCc1nnc(COc2ccccc2)o1)NCc1nc2ccccc2s1	9	0	5.1*	-1	1	6
CCCCOc1ccc(/C=c2\sc3nc(-c4ccc(Cl)cc4)nn3c2=O)cc1	-4	0	1	0	/	/
NC(=O)c1cccc(-c2ccnc(Nc3ccc(N4CCOCC4)cc3)n2)c1	2	0	2	-1	/	/
Cc1ccc(CN2CCC(N(C)C(C)c3nccs3)CCC2=O)cc1 (centres undefined)	-1	-1	5.2*	-4	1	14
C=CCOc1ccc(/C=N/NC(=O)CSc2nc(C)cc(C)n2)cc1OCC	12	0	12*	4	1	4
O=[N+]([O-])c1ccccc1CN1CCSCC1	38	0	0	0	/	/
C=CCN1C(=O)/C(=C\c2cc(Cl)c(O)c(OCC)c2)C(=O)NC1=S	6	0	7.4*	-11	-1	0
CCc1ccc(N2CC(O)Cn3c2nc2c3c(=O)[nH]c(=O)n2C)cc1 (centres undefined)	13	1	2	7	/	/
CC(C)c1ccc(NC(=O)c2cc(S(=O)(=O)NC3CCCCCC3)ccc2F)cc1	-10	0	0	-7	/	/
O=C(NC1CC(=O)N(c2cccc(F)c2)C1)c1ccccc1Cl (centres undefined)	2	0	0	8	/	/
Fc1ccc(-c2ccc3c(c2)COC2(CCNCC2)O3)cc1	-2	-1	0	-40	/	/
COc1ccc(-c2nc(NCCCN3CCCC3=O)c3ncn(C(C)C)c3n2)cn1	10	0	-2	17	/	/
CC(C)C1=NOC(C(=O)N2CCC(CO)(Cc3cccc(C(F)(F)F)c3)CC2)C1 (centres undefined)	-3	0	5.2*	-7	1	14
COc1cc(NC(=O)CSc2nnnn2-c2ccc(OC)c(OC)c2)cc(OC)c1	1	0	5.0*	3	0	1
CC1=Nc2ccc(Cl)cc2C(c2ccccc2)N1CCNC(=O)CN(C)C (centres undefined)	/	/	3	/	/	/
Oc1ccc(N=Cc2sc3ccccc3c2O)cc1	7	0	2	20	/	/
COc1ccc(O)c(CN(C)CCN(C)C)c1	8	1	7.2*	10	0	-9

Screening results deposited in PubChem BioAssay by The Scripps Research Institute Molecular Screening Center.
